Data reported in PubChem BioAssay (NCATS).
Values without a mark were called inactive. Inconclusive results are not listed. This is one part of the list. A call without a number means that no potency is given here. The source made the active and inactive calls. Unless noted, calls come from the whole dose curve; as a rule, active = well fitted curve in the direction sought with a large enough effect; inconclusive = small, poorly fitted or top-dose-only effect, or another doubt; inactive = no such curve, though single readings can be large; an effect the other way counts as inactive or inconclusive.

What was measured:
[1] = AP1 Signaling Pathway (AID 357; active = well fitted curve in either direction with a large enough effect, not every such curve was filed as active;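 note: ME-180 reporter cells stimulated with EGF at its EC50 level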); details: ME-180 (cervical carcinoma) AP-1-bla reporter, EGF-induced, beta-lactamase ratio, 5 h; at 7.69 µM (top of the series) unless noted
Outline: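 Modulation of EGF-driven AP-1 transcription was assessed with a beta-lactamase reporter in ME-180 cells. Compound and EC50 EGF were co-incubated 5 hours at 37 °C before 2.5-hour CCF4 loading at room temperature and dual-emission reading.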

[2] = NFAT Signaling Pathway (AID 444; active = well fitted curve in either direction with a large enough effect, not every such curve was filed as active;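 note: carbachol stimulus at about its EC50 of 1 µM final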); details: Jurkat NFAT-bla M1, carbachol, beta-lactamase ratio, 5 h; at 7.69 µM (top of the series) unless noted
Outline: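 Jurkat cells carrying an NFAT-driven β-lactamase reporter and co-transfected muscarinic M1 receptor were treated with compound plus carbachol (1 uM final, an EC50 level) for 5 h at 37 °C. CCF4 loading followed for 1 h at RT; 460/530 nm ratio gave %activity.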

[3] = Stat Signaling Pathway (AID 446; active = well fitted curve in either direction with a large enough effect, not every such curve was filed as active;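 note: ME-180 cervical cancer cells given 40 pM IL-6 alongside compound; SIE-controlled beta-lactamase reporter measured as 460/530 nm FRET emission ratio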)
Outline: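 Normalization used AC90 stimulation (300 pM IL-6) and AC90 inhibition (125 nM pan-JAK inhibitor at 40 pM IL-6). The underlying signal is SIE-driven beta-lactamase in ME-180 cells after 5 h IL-6 exposure with compound.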

[4] = molecular target: Glucocorticoid receptor (Homo sapiens) (UniProt P04150); experiment: GR-GFP Redistribution (AID 450;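 active = compounds whose dose series gives a full or clear partial fitted curve of increased nuclear translocation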; note: potency is the fitted concentration of half-maximal effect); details: U2OS GR-GFP nuclear translocation, laser cytometry, 2 h
[5] = molecular target: Rap guanine nucleotide exchange factor 3 (Homo sapiens) (UniProt O95398); experiment: Confirmatory qHTS for antagonist of cAMP-regulated guanine nucleotide exchange factor 3 (EPAC1) (AID 1645880); details: EPAC1 Rap1B-BODIPY-GDP exchange, fluorescence; activity, negative = inhibition: at 115 µM (top of the series); note: nearly all actives have a fitted effect of over 55% in size; note: potency is the fitted concentration of half-maximal effect
Sequence of Rap guanine nucleotide exchange factor 3 (Homo sapiens) (O95398 whole entry, looked up): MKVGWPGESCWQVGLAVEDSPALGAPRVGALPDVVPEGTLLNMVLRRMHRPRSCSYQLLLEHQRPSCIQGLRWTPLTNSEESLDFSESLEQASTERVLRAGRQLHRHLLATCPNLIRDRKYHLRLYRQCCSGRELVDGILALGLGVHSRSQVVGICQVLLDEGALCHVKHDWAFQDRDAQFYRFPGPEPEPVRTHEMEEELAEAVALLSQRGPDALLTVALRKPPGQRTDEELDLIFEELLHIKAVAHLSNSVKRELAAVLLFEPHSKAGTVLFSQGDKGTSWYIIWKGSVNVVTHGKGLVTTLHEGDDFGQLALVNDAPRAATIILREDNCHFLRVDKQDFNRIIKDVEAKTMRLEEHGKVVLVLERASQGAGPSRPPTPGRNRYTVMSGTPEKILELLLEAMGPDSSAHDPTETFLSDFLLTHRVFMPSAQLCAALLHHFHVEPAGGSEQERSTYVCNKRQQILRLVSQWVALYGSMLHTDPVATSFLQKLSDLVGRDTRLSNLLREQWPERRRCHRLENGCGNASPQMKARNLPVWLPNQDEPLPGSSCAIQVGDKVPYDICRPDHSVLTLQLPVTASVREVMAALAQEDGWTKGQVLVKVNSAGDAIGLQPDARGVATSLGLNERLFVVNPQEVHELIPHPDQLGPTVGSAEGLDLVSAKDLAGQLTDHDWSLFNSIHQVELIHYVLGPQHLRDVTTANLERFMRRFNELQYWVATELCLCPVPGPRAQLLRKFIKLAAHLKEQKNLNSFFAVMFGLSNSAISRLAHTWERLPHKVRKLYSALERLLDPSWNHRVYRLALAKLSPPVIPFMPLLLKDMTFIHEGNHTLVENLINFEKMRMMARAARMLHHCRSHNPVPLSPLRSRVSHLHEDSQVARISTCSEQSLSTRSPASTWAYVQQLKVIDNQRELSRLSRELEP
Outline: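 Released BODIPY-GDP fluoresces less than Rap1-bound BODIPY-GDP; the signal is followed at 480/540 nm at 5-min intervals over 30 min, after 5 min at room temperature. Reactions contain 100 nM EPAC1, 250 nM RAP1B-BODIPY-GDP and 50 uM GDP; results are normalized to ATA and DMSO.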

[6] = molecular target: Rap guanine nucleotide exchange factor 3 (Homo sapiens) (UniProt O95398); experiment: Confirmatory qHTS for agonist of cAMP-regulated guanine nucleotide exchange factor 3 (EPAC1) (AID 1645881); note: nearly all actives have a fitted effect of over 75% in size; note: potency is the fitted concentration of half-maximal effect;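 for activation: EPAC1 catalysed release of BODIPY-GDP from Rap1B seen as fluorescence loss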
[7] = molecular target: Rap guanine nucleotide exchange factor 4 (Homo sapiens) (UniProt Q8WZA2); experiment: Confirmatory qHTS for agonist of cAMP-regulated guanine nucleotide exchange factor 4 (EPAC2) (AID 1645884);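 note: nucleotide exchange releases bodipy-GDP from Rap1 and this lowers its fluorescence; nearly all actives have a fitted effect of over 65% in size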; note: potency is the fitted concentration of half-maximal effect
Sequence of Rap guanine nucleotide exchange factor 4 (Homo sapiens) (Q8WZA2 whole entry, looked up): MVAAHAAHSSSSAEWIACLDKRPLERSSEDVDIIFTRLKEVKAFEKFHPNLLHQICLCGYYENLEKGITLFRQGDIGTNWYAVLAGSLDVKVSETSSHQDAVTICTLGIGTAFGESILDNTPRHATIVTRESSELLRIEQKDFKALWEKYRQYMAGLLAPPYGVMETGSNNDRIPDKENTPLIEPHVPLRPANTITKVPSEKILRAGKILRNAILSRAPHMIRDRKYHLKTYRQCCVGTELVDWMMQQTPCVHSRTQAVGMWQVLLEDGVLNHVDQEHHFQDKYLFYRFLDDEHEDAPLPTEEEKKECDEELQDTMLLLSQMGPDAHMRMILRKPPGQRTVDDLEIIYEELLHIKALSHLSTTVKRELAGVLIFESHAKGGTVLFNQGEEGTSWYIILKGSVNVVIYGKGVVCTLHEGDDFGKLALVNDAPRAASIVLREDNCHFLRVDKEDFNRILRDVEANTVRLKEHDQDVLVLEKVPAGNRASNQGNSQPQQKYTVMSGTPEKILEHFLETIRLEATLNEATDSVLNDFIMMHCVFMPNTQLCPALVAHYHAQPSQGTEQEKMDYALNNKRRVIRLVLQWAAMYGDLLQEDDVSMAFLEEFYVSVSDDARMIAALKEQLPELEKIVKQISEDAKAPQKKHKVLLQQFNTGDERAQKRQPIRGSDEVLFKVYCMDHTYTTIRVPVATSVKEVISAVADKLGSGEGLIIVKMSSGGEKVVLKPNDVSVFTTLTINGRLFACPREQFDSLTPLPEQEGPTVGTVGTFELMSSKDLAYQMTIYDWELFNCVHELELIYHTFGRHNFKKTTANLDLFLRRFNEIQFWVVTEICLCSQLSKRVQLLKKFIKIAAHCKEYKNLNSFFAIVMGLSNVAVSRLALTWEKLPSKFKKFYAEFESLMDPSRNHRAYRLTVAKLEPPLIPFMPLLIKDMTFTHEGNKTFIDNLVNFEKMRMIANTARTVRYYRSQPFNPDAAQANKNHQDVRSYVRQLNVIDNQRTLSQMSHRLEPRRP

[8] = molecular target: Rap guanine nucleotide exchange factor 3 (Homo sapiens) (UniProt O95398); experiment: Counterscreen qHTS for antagonist of cAMP-regulated guanine nucleotide exchange factor 3 (EPAC1) (AID 1645888); note: potency is the fitted concentration of half-maximal effect
Outline: (§1)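 Measured: fluorescence of BODIPY-GDP bound to Rap1B, which falls as exchange proceeds. Conditions include 50 uM competing GDP, 5 and 30 min reads, and a later cAMP challenge for antagonist detection.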

[9] = molecular target: Rap guanine nucleotide exchange factor 3 (Homo sapiens) (UniProt O95398); experiment: Counterscreen qHTS for agonist of cAMP-regulated guanine nucleotide exchange factor 3 (EPAC1) (AID 1645889); note: nearly all actives have a fitted effect of over 40% in size; note: potency is the fitted concentration of half-maximal effect
Outline: as §1

[10] = molecular target: Cytochrome P450 3A4 (Homo sapiens) (UniProt P08684); experiment: qHTS Assay for Inhibitors and Substrates of Cytochrome P450 3A4 (AID 884); note: potency is the fitted concentration of half-maximal effect; nearly all actives have a fitted effect of over 50% in size
Sequence of Cytochrome P450 3A4 (Homo sapiens) (P08684 whole entry, looked up): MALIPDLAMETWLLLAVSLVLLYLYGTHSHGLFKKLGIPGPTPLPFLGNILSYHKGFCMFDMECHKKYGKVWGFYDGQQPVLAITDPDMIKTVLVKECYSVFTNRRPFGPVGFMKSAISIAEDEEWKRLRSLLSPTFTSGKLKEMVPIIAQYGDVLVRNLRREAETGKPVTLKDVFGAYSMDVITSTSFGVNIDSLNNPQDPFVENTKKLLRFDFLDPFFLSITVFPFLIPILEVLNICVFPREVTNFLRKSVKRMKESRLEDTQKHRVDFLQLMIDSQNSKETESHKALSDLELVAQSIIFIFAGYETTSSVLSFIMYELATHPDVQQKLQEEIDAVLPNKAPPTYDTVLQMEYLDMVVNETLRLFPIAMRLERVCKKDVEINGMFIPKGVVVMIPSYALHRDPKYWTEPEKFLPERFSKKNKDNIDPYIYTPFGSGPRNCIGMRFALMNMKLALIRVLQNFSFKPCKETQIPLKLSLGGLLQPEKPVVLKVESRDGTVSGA
Outline: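 Luminescent readout of luciferin produced by CYP3A4 (20 nM) dealkylation of Luciferin-PPXE, 25 uM (its KM). NADPH-driven reaction ran 60 min at RT after 10 min compound preincubation; data scaled to 57 uM ketoconazole as 100% inhibition.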

[11] = molecular target: Cytochrome P450 3A4 (Homo sapiens) (UniProt P08684); experiment: qHTS Assay for Activators of Cytochrome P450 3A4 (AID 885); note: nearly all actives have a fitted effect of over 65% in size
Outline: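 Human CYP3A4 dealkylates Luciferin-PPXE to luciferin, which luciferase detection converts to light. Substrate was at its KM (25uM), buffer 200mM KPO4, reaction 60 min at RT.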

[12] = molecular target: Tumor susceptibility gene 101 protein (Homo sapiens) (UniProt Q99816); experiment: qHTS Assay for Iinhibitors of HIV-1 Budding by Blocking the Interaction of PTAP/TSG101: Hit Validation (AID 651600); note: potency is the fitted concentration of half-maximal effect; nearly all actives have a fitted effect of over 70% in size
Sequence of Tumor susceptibility gene 101 protein (Homo sapiens) (Q99816 whole entry, looked up, the tested form may be a part): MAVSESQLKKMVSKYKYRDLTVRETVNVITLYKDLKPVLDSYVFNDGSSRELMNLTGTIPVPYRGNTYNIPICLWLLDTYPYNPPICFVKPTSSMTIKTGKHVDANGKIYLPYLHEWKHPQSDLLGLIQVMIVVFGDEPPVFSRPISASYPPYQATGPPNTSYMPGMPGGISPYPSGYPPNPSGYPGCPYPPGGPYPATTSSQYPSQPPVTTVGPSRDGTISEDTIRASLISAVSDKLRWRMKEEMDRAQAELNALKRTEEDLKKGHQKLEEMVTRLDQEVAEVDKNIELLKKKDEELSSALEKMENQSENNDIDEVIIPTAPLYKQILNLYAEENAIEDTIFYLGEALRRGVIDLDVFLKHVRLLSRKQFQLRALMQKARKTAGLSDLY
Outline: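 Displacement of a FITC-labeled PTAP-motif peptide (50 nM) from the Tsg101 binding domain (10 uM) was monitored by fluorescence polarization after a 20 min room-temperature incubation.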

[13] = molecular target: Phosphoglycerate kinase, glycosomal (Trypanosoma brucei brucei) (UniProt P07378); experiment: qHTS for inhibitors of Phosphogylcerate Kinase: Hit Validation Screen (AID 686980); details: TbPGK coupled GAPDH assay, Kinase-Glo luminescence; note: potency is the fitted concentration of half-maximal effect; nearly all actives have a fitted effect of over 65% in size
Sequence of Phosphoglycerate kinase, glycosomal (Trypanosoma brucei brucei) (P07378 whole entry, looked up): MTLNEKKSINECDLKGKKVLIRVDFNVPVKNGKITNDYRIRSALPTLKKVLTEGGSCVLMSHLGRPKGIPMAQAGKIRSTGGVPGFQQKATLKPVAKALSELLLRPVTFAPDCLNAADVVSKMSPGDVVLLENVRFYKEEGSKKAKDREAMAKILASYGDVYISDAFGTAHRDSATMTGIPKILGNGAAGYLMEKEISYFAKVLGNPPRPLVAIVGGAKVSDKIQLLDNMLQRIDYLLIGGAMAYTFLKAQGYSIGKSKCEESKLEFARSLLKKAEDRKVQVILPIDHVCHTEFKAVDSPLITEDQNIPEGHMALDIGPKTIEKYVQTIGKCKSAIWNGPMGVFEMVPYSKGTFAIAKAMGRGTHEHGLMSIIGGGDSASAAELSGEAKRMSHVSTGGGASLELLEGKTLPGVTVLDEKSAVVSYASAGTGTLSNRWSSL
Outline: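 Recombinant glycosomal PGK reaction used 1,3-bisphosphoglycerate generated in-well by GAPDH (100nM final) in 100mM TEA pH 7.6, 5mM MgCl2, 0.01% Tween-20. After 60 minutes at room temperature, ATP was read by Kinase-Glo Plus luminescence end-point.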

[14] = molecular target: DNA polymerase iota (Homo sapiens) (UniProt Q9UNA4); experiment: qHTS for Inhibitors of Polymerase Iota: Confirmatory Assay for Cherry-picked Compounds (AID 720496); details: Pol iota primer extension, TAMRA/BHQ fluorescence; note: potency is the fitted concentration of half-maximal effect
Outline: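 Enzyme (10 nM Pol iota) and compound sit together for 15 min at room temperature. Adding annealed primer/TAMRA-reporter/BHQ-2-template substrate, 50 nM final, starts the reaction, which is followed by fluorescence over 10 min.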

[15] = molecular target: Bifunctional 3'-5' exonuclease/ATP-dependent helicase WRN (Homo sapiens) (UniProt Q14191); experiment: qHTS for Inhibitors of WRN Helicase: Confirmatory Assay for Cherry-picked Compounds. (AID 720497); details: WRN helicase DNA unwinding, fluorescence kinetic; note: potency is the fitted concentration of half-maximal effect; nearly all actives have a fitted effect of over 65% in size
Outline: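 Helicase activity is tracked as a kinetic fluorescence signal (excitation 525 nm, emission 598 nm) after 100 nM forked duplex DNA and 2 mM ATP are added to 20 nM WRN that has been preincubated 15 min with compound at room temperature.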

[16] = molecular target: DNA polymerase kappa (Homo sapiens) (UniProt Q9UBT6); experiment: qHTS for Inhibitors of Polymerase Kappa: Confirmatory Assay for Cherry-picked Compounds (AID 720501); details: purified Pol-kappa, fluorescent strand-displacement substrate; note: potency is the fitted concentration of half-maximal effect
Outline: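 Human Pol-kappa, dispensed at 10 nM, was preincubated with compounds for 15 min at room temperature. Reactions were started with primer/template substrate (50 nM final) carrying a TAMRA reporter strand and BHQ-2-quenched template, and fluorescence (ex 525/em 598 nm) was read at 0 and 10 min.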

[17] = molecular target: RecQ-like DNA helicase BLM (Homo sapiens) (UniProt P54132); experiment: qHTS for Inhibitors of WRN Helicase: BLM Helicase Counterscreen for WRN Inhibitors (AID 720503); details: Recombinant BLM helicase DNA unwinding, red fluorescence; note: potency is the fitted concentration of half-maximal effect; nearly all actives have a fitted effect of over 60% in size
Sequence of RecQ-like DNA helicase BLM (Homo sapiens) (P54132 whole entry, looked up): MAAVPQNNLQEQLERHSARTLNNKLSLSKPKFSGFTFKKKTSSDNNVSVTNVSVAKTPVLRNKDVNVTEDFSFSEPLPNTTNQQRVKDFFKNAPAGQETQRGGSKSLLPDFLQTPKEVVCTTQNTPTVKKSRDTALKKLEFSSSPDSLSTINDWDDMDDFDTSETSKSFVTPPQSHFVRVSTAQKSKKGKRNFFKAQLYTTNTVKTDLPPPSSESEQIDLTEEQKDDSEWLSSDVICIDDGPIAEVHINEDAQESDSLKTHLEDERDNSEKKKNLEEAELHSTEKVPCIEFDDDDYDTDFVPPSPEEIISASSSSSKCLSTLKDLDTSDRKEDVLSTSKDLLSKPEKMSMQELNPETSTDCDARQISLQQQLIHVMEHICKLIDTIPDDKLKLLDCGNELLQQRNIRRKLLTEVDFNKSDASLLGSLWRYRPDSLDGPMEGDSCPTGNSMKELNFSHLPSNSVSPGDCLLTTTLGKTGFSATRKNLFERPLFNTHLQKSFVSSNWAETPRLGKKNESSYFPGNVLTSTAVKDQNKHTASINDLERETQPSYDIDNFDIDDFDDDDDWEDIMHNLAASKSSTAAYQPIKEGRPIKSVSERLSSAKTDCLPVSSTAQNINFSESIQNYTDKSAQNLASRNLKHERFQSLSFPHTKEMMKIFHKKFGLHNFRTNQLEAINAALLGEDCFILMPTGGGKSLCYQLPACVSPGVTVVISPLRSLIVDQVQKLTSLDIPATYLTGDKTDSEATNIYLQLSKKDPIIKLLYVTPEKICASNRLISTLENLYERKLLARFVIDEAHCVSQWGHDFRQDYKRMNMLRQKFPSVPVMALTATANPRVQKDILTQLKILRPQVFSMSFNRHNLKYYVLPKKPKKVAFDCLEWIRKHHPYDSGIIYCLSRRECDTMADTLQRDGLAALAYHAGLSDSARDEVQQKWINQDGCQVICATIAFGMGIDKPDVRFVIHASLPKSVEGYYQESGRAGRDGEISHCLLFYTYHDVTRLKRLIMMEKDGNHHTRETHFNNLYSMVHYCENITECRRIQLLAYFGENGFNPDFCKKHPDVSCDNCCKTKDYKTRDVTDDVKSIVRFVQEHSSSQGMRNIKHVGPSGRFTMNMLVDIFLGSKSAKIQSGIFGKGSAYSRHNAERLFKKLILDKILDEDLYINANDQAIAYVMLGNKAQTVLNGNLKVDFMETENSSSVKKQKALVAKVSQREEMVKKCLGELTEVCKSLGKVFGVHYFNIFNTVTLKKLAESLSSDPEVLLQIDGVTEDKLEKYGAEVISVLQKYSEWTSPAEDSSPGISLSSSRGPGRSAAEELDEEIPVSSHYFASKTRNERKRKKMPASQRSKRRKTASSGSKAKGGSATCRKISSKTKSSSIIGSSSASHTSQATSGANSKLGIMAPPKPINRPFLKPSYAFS
Outline: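 BLM at 1 nM was preincubated with compound for 15 min at room temperature in 25 mM Tris-HCl pH 8.0, 50 mM NaCl, 2 mM MgCl2, 1 mM DTT and 0.01% Tween-20. Unwinding was started with 100 nM DNA and 2 mM ATP (final). Fluorescence (ex 525/em 598 nm) was read twice, 15 min apart, and normalized to enzyme-free and DMSO controls.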

SMILES: CCC(NC(=O)Nc1ncccc1C)(C(F)(F)F)C(F)(F)F
- activity change, negative = inhibition [1]: 11.9% [at 17.2 µM]
- activity change, negative = inhibition [2]: -12% [at 17.2 µM]
- outcome [3]: inactive
- Potency [4]: > 20.6 µM
- Potency [5]: inactive
- Potency [6]: inactive
- Potency [7]: inactive
- Potency [8]: inactive
- Potency [9]: inactive

SMILES: O=C(O)/C(CC(=O)c1ccc(Cl)cc1)=N/Nc1ccc([N+](=O)[O-])cc1[N+](=O)[O-]
- Potency [5]: 75.7 µM (active)
- Potency [6]: inactive
- Potency [7]: inactive
- Potency [9]: inactive

SMILES: O=C(c1ccco1)N1N=C2CCCCCC2C1(O)C(F)(F)F (stereo not drawn)
- Potency [5]: inactive
- Potency [6]: inactive
- Potency [7]: inactive
- Potency [9]: inactive

SMILES: O=C(NCc1ccc(F)cc1)c1cccc2c1C(=O)c1ccc(N3CCOCC3)cc1S2(=O)=O
- Potency [5]: inactive
- Potency [6]: 56.2 µM (active)
- Potency [7]: 89.1 µM (active)
- Potency [9]: 56.2 µM (active)

SMILES: COc1ccc(/C=C2/C(=O)N(CC3CCCO3)C(=S)N2C)c(OC)c1 (stereo not drawn)
- Potency [5]: 84.9 µM (active)
- Potency [6]: inactive
- Potency [7]: inactive
- Potency [9]: inactive

SMILES: CCOC(=O)C1(Cc2ccccc2)C(=O)Nc2ccccc21 (stereo not drawn)
- Potency [5]: inactive
- Potency [6]: inactive
- activation [7]: 2.58% [at 17.1 µM, percent relative to cAMP agonist control]
- activation [9]: 32.7% [at 30.8 µM]

SMILES: COc1ccc(OC)c(/C=C/c2ccnc3ccccc23)c1
- Potency [5]: inactive
- Potency [6]: inactive
- activation [7]: 0% [at 17.1 µM, percent relative to cAMP agonist control]
- activation [9]: 14.1% [at 30.8 µM]

SMILES: C=CCn1c(SCc2cc([N+](=O)[O-])cc3c2OCOC3)nc2cc(C(=O)O)ccc2c1=O
- Potency [5]: 75.7 µM (active)
- Potency [6]: inactive
- Potency [7]: inactive
- Potency [9]: inactive

SMILES: NS(=O)(=O)c1cccc(Nc2nc3ccccc3nc2NS(=O)(=O)c2ccc(Cl)cc2)c1
- Potency [5]: 75.7 µM (active)
- Potency [6]: inactive
- Potency [7]: inactive
- Potency [9]: inactive

SMILES: CN(C)c1ccc2nc3c(=O)[nH]c(=O)nc-3n(CC(O)C(O)C(O)CO)c2c1 (stereo not drawn)
- Potency [5]: inactive
- Potency [6]: inactive
- activation [7]: -84.9% [at 17.1 µM, percent relative to cAMP agonist control]
- Potency [9]: 11.2 µM (active)

SMILES: CCOC(=O)c1cc2c(ccn2C)n1Cc1ccccc1Cl
- Potency [5]: inactive
- Potency [6]: inactive
- Potency [7]: inactive
- Potency [9]: inactive

SMILES: CCOC(=O)c1c(NC(=O)CSc2nnc(C)c(=O)[nH]2)sc(C)c1-c1ccc(C)cc1
- Potency [5]: 75.7 µM (active)
- Potency [6]: inactive
- Potency [7]: inactive
- Potency [9]: inactive

SMILES: O=C(CN1CCCCC1)Nc1cc(Cl)ccc1Oc1ccccc1
- Potency [5]: inactive
- Potency [6]: inactive
- Potency [7]: inactive
- Potency [9]: inactive

SMILES: CCOC(=O)C(Cc1ccc(Cl)cc1Cl)c1ccno1 (stereo not drawn)
- Potency [5]: inactive
- Potency [6]: inactive
- Potency [7]: inactive
- Potency [9]: inactive

SMILES: Cc1cc(C)c2nc(N3C(=O)C(O)=C(C(=O)c4ccco4)C3c3cccc(O)c3)sc2c1 (stereo not drawn)
- Potency [5]: 26.9 µM (active)
- Potency [6]: inactive
- Potency [7]: inactive
- Potency [9]: inactive

SMILES: CC(=O)NC(c1ccc(Cl)cc1)c1ccc2cccnc2c1O (stereo not drawn)
- Potency [5]: inactive
- Potency [6]: inactive
- activation [7]: -1.77% [at 17.1 µM, percent relative to cAMP agonist control]
- activation [9]: 6.93% [at 30.8 µM]

SMILES: CC1=C(C(=O)OCc2ccccc2)C(c2ccc(Cl)cc2Cl)NC(=O)N1CCCCCC(=O)O (stereo not drawn)
- Potency [5]: 75.7 µM (active)
- Potency [6]: inactive
- Potency [7]: inactive
- Potency [9]: inactive

SMILES: COc1ccc2c(c1)CCC1(C)CC(=O)C(Br)=C21 (stereo not drawn)
- Potency [5]: inactive
- Potency [6]: inactive
- Potency [7]: inactive
- Potency [9]: inactive

SMILES: CC(C)Cn1c(N)c(C(=O)COC(=O)c2cc(-c3ccco3)nc3ccccc23)c(=O)n(C)c1=O
- Potency [10]: 15.8 µM (active)
- outcome [11]: inactive
- Potency [5]: 30.1 µM (active)
- Potency [6]: inactive
- Potency [7]: inactive
- Potency [8]: inactive

SMILES: COc1ccc(N(C(=O)c2snc(C(N)=O)c2N)C(C(=O)NC2CCCC2)c2cccs2)cc1OC (stereo not drawn)
- Potency [5]: 33.8 µM (active)
- Potency [6]: inactive
- Potency [7]: inactive
- Potency [9]: inactive

SMILES: CCOCCCn1c(=N)c(S(=O)(=O)c2ccccc2)cc2c(=O)n3cc(C)ccc3nc21
- Potency [5]: inactive
- Potency [6]: inactive
- Potency [7]: inactive
- Potency [9]: inactive

SMILES: Oc1[nH]c2ccc(Br)cc2c1N=Nc1ccc(F)cc1
- Potency [12]: 10.3 µM (active)
- Potency [5]: 84.9 µM (active)
- Potency [6]: inactive
- Potency [7]: inactive
- Potency [8]: 70.8 µM (active)
- Potency [9]: inactive

SMILES: COc1ccc(C2CC2/C(=N/O)c2ccccn2)cc1 (stereo not drawn)
- Potency [5]: inactive
- Potency [6]: inactive
- Potency [7]: inactive
- Potency [9]: inactive

SMILES: Cc1nc(S/C(=C/c2ccc(-c3cc(Cl)ccc3C)o2)C(=O)O)n[nH]1
- Potency [5]: 26.9 µM (active)
- Potency [6]: inactive
- Potency [7]: inactive
- Potency [9]: inactive

SMILES: O=c1ccc2c(-c3ccccc3S(=O)(=O)O)c3ccc(O)c(O)c3oc-2c1O
- Potency [13]: 0.366 µM (active)
- Potency [14]: 0.597 µM (active)
- Potency [15]: 0.541 µM (active)
- Potency [16]: 1.06 µM (active)
- Potency [17]: 0.136 µM (active)
- Potency [5]: 7.94 µM (active)
- Potency [6]: inactive
- activation [7]: -12% [at 17.1 µM, percent relative to cAMP agonist control]
- activity change, negative = inhibition [8]: -28.7% [at 30.8 µM]
- activation [9]: -15.5% [at 30.8 µM]

SMILES: O=C(O)Cc1ccc(C(=O)c2ccc(Cl)cc2Cl)s1
- Potency [5]: inactive
- Potency [6]: inactive
- Potency [7]: inactive
- Potency [9]: inactive

SMILES: O=C1c2ccccc2S(=O)(=O)c2cc(N3CCC(C(=O)N4CCCCC4)CC3)ccc21
- Potency [5]: inactive
- Potency [6]: 89.1 µM (active)
- Potency [7]: 100 µM (active)
- Potency [9]: 56.2 µM (active)
